Records with an inconclusive call do not appear. Unmarked numbers belong to inactive results. Calls of active or inactive are those of the source. Calls follow the shape of the dose curve; as a rule, active = well fitted cell-killing curve with a large enough effect; inconclusive = small, poorly fitted or top-dose-only effect, or effect the other way; inactive = flat fitted curve, though single readings scatter.
These compounds were tested on CAOV3 (assay: Primary qHTS to identify gynecologic anti-cancer compounds using libraries of approved drugs and bioactive compounds (AID 1345084; also: nearly all actives have a fitted effect of over 55% in size)). Conditions: Gynecologic cancer cell panel viability, ATPlite luminescence, 48 h; series mostly up to 57.5 µM; activity change, negative = cytotoxicity: at the top concentration.
From the text: National Center for Advancing Translational Sciences [NCATS] Assay Overview: Chemotherapeutic drug responses vary from cancer to cancer and from patient to patient. These variations could be caused by a number of factors including patient genomic background, tumor mutations, tumor heterogeneity, and aspects of drug treatment. Chemotherapeutic drug resistance is also a common issue and can lead to ineffective treatment and patient death. Here we have profiled the cell killing effects of thousands of compounds to characterize the responses in three gynecological cancers, identify cancer-selective compounds, and understand the diversity of responses to these compounds from pan-cancer suppressors to single cell line selective compounds. In this assay, we screened a 7,914 compound drug library that included approved drug and bioactive compounds in six ovarian, three cervical, and […] placental cancer cell lines using the ATPlite assay for cell viability. […] The cervical cancer cell lines included HeLa, Ca Ski, and C-33 A. The placental cancer cell lines included JEG-3. HEK 293T cells were used as the control cell line to determine the selectivity index. ATPlite is a luminescence based assay reliant on the conversion of a luciferase substrate to light in the presence of ATP. As a cytotoxic compound will suppress growth and decrease the number of cells, the concentration of ATP will decrease, and less light signal will be detected in the well.
Assay Protocol Summary: 1,000 cells in 4 uL of media were dispensed into white, solid bottom 1536-well plates using a Multidrop Combi (Thermo Scientific). The Assay plates were incubated for 16 hours at 37 C with 5% CO2 in assay plates, followed by the addition of 23 nL of DMSO or drug dissolved in DMSO. Each compound was assayed in five concentrations (0.092, 0.46, 2.3, 11.5, and 57.5 uM), using the automated Wako 1536 Pin Tool workstation and incubated at 37 C with 5% CO2 48 hours. 4 uL of ATPlite, the ATP monitoring reagent, was then added to the each well of the assay plates using the Multidrop Combi reagent dispenser followed by incubation for 15 minutes at room temperature. The resulting luminescence was measured using the ViewLux plate reader.
With `CCNC1(C(N)=O)CN(c2nc(C)nc3c(-c4ccc(Cl)cc4)c(-c4ccccc4Cl)nn23)C1` the “activity change, negative = cytotoxicity” value was -18.4%.
With `CC(C)Oc1ccc(-c2cnc3c(-c4ccnc5ccccc45)cnn3c2)cc1` the “activity change, negative = cytotoxicity” value was -9%.
In the case of `O=C(NO)c1ccc(CC(=O)N(CCO)c2ccccc2)cc1`, the “activity change, negative = cytotoxicity” value is reported as -0.396%.
In the case of `COc1ccc(C2(N(C)C(=O)c3ccc(NC(=O)c4ccco4)cc3)CCOCC2)cc1`, the “activity change, negative = cytotoxicity” value is reported as -12.7%.
In the case of `COc1ccccc1C(=O)Nc1cccc(NC(=O)c2cccc(C)c2)c1`, the “activity change, negative = cytotoxicity” value is reported as -21.2%.
`O=C(NCc1ccccc1-c1ccccc1C(=O)NCCc1ccccn1)OCc1ccccc1` was tested, and the “activity change, negative = cytotoxicity” value was 10.1%.
In the case of `O=S(=O)(Cc1ccccc1)Nc1ccc(-c2ccc3c(cnn3-c3ccc(F)cc3)c2)c(C(F)(F)F)c1`, the “activity change, negative = cytotoxicity” value is reported as -10.2%.
For `CC(C)c1noc(C2CCN(c3ncnc(Nc4ccc(S(C)(=O)=O)cc4F)c3[N+](=O)[O-])CC2)n1`, the “activity change, negative = cytotoxicity” value was -0.423%.
For `CCC(C)CNCC(=O)N1CCC2SC=CC2C1COc1cccc(C)c1` (stereo not given), the “activity change, negative = cytotoxicity” value was -0.538%.
`O=C(NCc1ccc(OC(F)(F)F)cc1)C1c2c(F)cccc2C(=O)N1CCc1ccccn1` (stereo not given) was tested, and the “activity change, negative = cytotoxicity” value was 6.45%.
`CCC(CC)Nc1nc(C)c(-c2ccc(OC(F)(F)F)cc2OC)nc1OC` was tested, and the “activity change, negative = cytotoxicity” value was -6.75%.
With `CNC(=O)c1cc(Oc2ccc(NC(=O)c3cccc(C(F)(F)F)c3)cc2)ccn1` the “activity change, negative = cytotoxicity” value was -3.99%.
In the case of `C=C1CC2[C@@]3(C)C=CC(=O)C(C)(C)C3=C(O)C(=O)[C@@]2(C)C2(C(=O)OC)C(=O)C(C)OC(=O)[C@@]12C` (stereo not given in full), the “activity change, negative = cytotoxicity” value is reported as -6.7% [at 25.3 µM].
In the case of `C=C1C(=O)O[C@@H]2C[C@H](C)[C@@H]3CC(=O)[C@H](O)[C@@]3(C)C[C@H]12`, the “activity change, negative = cytotoxicity” value is reported as -8.57%.
With `c1ccc(-c2ccc(CNc3nc(-c4ccccn4)nnc3-c3ccccc3)cc2)cc1` the Potency was 8.91 µM (active).
`C=C1C(=O)OC2/C=C(\CO)CC/C=C(\C=O)C(OC)C(OC(=O)C(C)CC)C12` (stereo not given) was tested, and the “activity change, negative = cytotoxicity” value was -13.6% [at 25.3 µM].
Work on `C[C@@H]1O[C@@H](O[C@H]2[C@H](O[C@H]3CC[C@@]4(C)C(CC[C@]5(C)C4C=C[C@]46OC[C@@]7(CCC(C)(C)C[C@H]74)[C@@H](O[C@@H]4O[C@@H](C)[C@H](O)[C@@H](O)[C@H]4O)C[C@]65C)[C@]3(C)CO)O[C@H](CO)[C@@H](O)[C@@H]2O[C@@H]2O[C@H](CO)[C@@H](O)[C@H](O)[C@H]2O)[C@H](O)[C@H](O)[C@H]1O` (stereo not given in full) yielded an activity change, negative = cytotoxicity of 9.8% [at 11.6 µM].
`O=C(Nc1ccc(Cl)cc1)C1CCCN(C(=O)c2cccc(-c3ccco3)c2)C1` (stereo not given) was tested, and the “activity change, negative = cytotoxicity” value was 3.7%.
In the case of `C=C1C(OC2OC(CO)C(O)C(O)C2O)CC2C(C)(C)C(O)CCC2(C)C1CC/C(C)=C\COC(=O)CC(=O)O` (stereo not given), the “activity change, negative = cytotoxicity” value is reported as -6.8% [at 25.3 µM].
`Nc1ncnc2c1nc(Cl)n2C1OC2COP(=O)(O)OC2C1O` (stereo not given) was tested, and the Potency was 5.62 µM (active).
`COc1ccnc(CS(=O)c2nc3cc(OC(F)F)ccc3[nH]2)c1OC` (stereo not given) was tested, and the “activity change, negative = cytotoxicity” value was -1.33%.
For `COc1ccc(C#Cc2ccc(C(=O)N3CCC[C@@H](CO)C3)cc2)cc1`, the “activity change, negative = cytotoxicity” value was -0.734%.
For `Cc1cc2c(c(=O)o1)C=C1CC[C@H]([C@H](C)Cn3cnc(=N)c4[nH]cnc43)C[C@@H]1O2`, the “activity change, negative = cytotoxicity” value was -5.45%.
In the case of `OC1(CN2CCC(COc3noc4cccc(O[C@@H]5CCOC5)c34)CC2)CCOCC1`, the “activity change, negative = cytotoxicity” value is reported as -2.97%.
With `C=C1C(=O)O[C@@H]2C[C@H](C)C3=CC(=O)[C@H](O)[C@@]3(C)C[C@H]12` the “activity change, negative = cytotoxicity” value was -3.62%.
In the case of `CC(C)=C1C[C@@]2(C)C(=CC1=O)CC[C@@H](OC(=O)/C(C)=C/CO)[C@@H]2C`, the “activity change, negative = cytotoxicity” value is reported as -4.39% [at 38.5 µM].
`C/C=C(/C)C(=O)O[C@H]1C=C(CO)C(=O)[C@H](OC(=O)/C(C)=C/CO)[C@H]1C(C)C` was tested, and the Potency was 11.2 µM (active).
With `C/C=C/C=C/C=C/C(=O)O[C@@H]1C=C(CO)C(O)(C(=O)OC)[C@@]2(C)CCCC(C)(C)C12` (stereo not given in full) the “activity change, negative = cytotoxicity” value was 0.633% [at 25.3 µM].
`CCC[C@H](N[C@H]1CCc2cc(F)cc(F)c2C1)C(=O)Nc1cn(C(C)(C)CNCC(C)(C)C)cn1` was tested, and the “activity change, negative = cytotoxicity” value was 6.55%.
In the case of `CC(=O)C=C=C1C(C)(C)CC(O)CC1(C)O[C@@H]1O[C@H](CO[C@H]2OC[C@](O)(CO)[C@H]2O)[C@@H](O)[C@H](O)[C@H]1O` (stereo not given in full), the “activity change, negative = cytotoxicity” value is reported as -1.95% [at 25.3 µM].
With `CCC(C)C1NC(=O)C(Cc2ccccc2)NC(=O)C(CCCCCC(=O)C(O)CO)NC(=O)C2CCCCN2C1=O` (stereo not given) the “activity change, negative = cytotoxicity” value was -6.8% [at 25.3 µM].
In the case of `CN(C)c1ccnc2sc3c(=O)n(N4CCCCCC4)cnc3c12`, the “activity change, negative = cytotoxicity” value is reported as 4.01%.
In the case of `CCC[C@@]1(CCc2ccccc2)CC(O)=C([C@H](CC)c2cccc(NS(=O)(=O)c3ccc(C(F)(F)F)cn3)c2)C(=O)O1`, the “activity change, negative = cytotoxicity” value is reported as 0.242%.
With `COc1ccc(CCCN2CCC(COC(c3ccccc3)c3ccccc3)CC2)cc1` the “activity change, negative = cytotoxicity” value was -10.2%.
In the case of `CC(C)(C)c1ccc(NC(=O)N2CCN(c3ncccc3Cl)CC2)cc1`, the “activity change, negative = cytotoxicity” value is reported as 3.29%.
With `CCC(C)C(=O)OC1C(C)C2(O)C(C=C(CO)CC3(O)C(=O)C(C)=CC32)C2C(C)(C)C12OC(=O)C(C)C` (stereo not given) the “activity change, negative = cytotoxicity” value was -2.31% [at 25.3 µM].
`Cn1ncc(Cl)c1-c1cc(C(=O)N[C@H](CN)Cc2cccc(F)c2)sc1Cl` was tested, and the “activity change, negative = cytotoxicity” value was -22.6%.
In the case of `CC[C@H](C)/C=C(C)/C=C/C1=CC2=C(Cl)C(=O)[C@](C)(O)[C@H](OC(C)=O)[C@H]2CO1`, the “activity change, negative = cytotoxicity” value is reported as 12.7% [at 38.5 µM].
For `CC(C)(O)C1Cc2c(ccc(C(=O)CCc3ccccc3)c2O)O1` (stereo not given), the Potency was 10 µM (active).
With `COC(=O)C[C@H]1C(C)(C)[C@H](OC(=O)c2ccccc2)C2CC3=C4CC(=O)O[C@@H](c5ccoc5)[C@]4(C)CCC3[C@@]1(C)C2=O` (stereo not given in full) the “activity change, negative = cytotoxicity” value was 19.8% [at 25.3 µM].

From PubChem BioAssay (NCATS)
% is scaled to controls: 0 for no effect and ±100 for the full control effect; potency is read from the fitted curve at half-maximal effect.
